According to PubChem BioAssay (NCI):
Compounds without any hit were thinned out: in the full panel of roughly 83,000, 20% have a hit.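 Plates (96-well) were seeded with cells, treated with compound at one concentration, and incubated for 48 hours before percent growth was determined.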 A number with no mark means an inactive call. The source made the active and inactive calls. The calls were made as follows: active = growth percent below 10; inactive = the rest.

Assays:
Assay in all cases: NCI-60 one-dose screen, 48 h (100 = growth as untreated, 0 = no growth, -100 = all killed)
Conditions in all cases: 10 µM unless noted
SR leukemia = tested on: SR leukemia
RPMI-8226 leukemia = tested on: RPMI-8226 leukemia
OVCAR-8 ovarian = tested on: OVCAR-8 ovarian
OVCAR-5 ovarian = tested on: OVCAR-5 ovarian
OVCAR-4 ovarian = tested on: OVCAR-4 ovarian
SK-OV-3 ovarian = tested on: SK-OV-3 ovarian
IGROV1 ovarian = tested on: IGROV1 ovarian
OVCAR-3 ovarian = tested on: OVCAR-3 ovarian
HS 578T breast = tested on: HS 578T breast
NCI/ADR-RES ovarian = tested on: NCI/ADR-RES ovarian
T-47D breast = tested on: T-47D breast
BT-549 breast = tested on: BT-549 breast
MDA-MB-435 melanoma = tested on: MDA-MB-435 melanoma
SW-620 colon = tested on: SW-620 colon
MCF7 breast = tested on: MCF7 breast
HCT-116 colon = tested on: HCT-116 colon
HCC-2998 colon = tested on: HCC-2998 colon
KM12 colon = tested on: KM12 colon

Row | SMILES | growth (SR leukemia) | growth (RPMI-8226 leukemia) | growth (OVCAR-8 ovarian) | growth (OVCAR-5 ovarian) | growth (OVCAR-4 ovarian) | growth (SK-OV-3 ovarian) | growth (IGROV1 ovarian) | growth (OVCAR-3 ovarian) | growth (HS 578T breast) | growth (NCI/ADR-RES ovarian) | growth (T-47D breast) | growth (BT-549 breast) | growth (MDA-MB-435 melanoma) | growth (SW-620 colon) | growth (MCF7 breast) | growth (HCT-116 colon) | growth (HCC-2998 colon) | growth (KM12 colon)
1 | Cn1cc(-c2ccc3nc(-c4ccc(CC(=O)ONc5cc(C(C)(C)C)on5)cc4)cnc3c2)cn1 | 15.5% | 45.2% | 33.7% | 66.1% | 35.4% | -17.1% (active) | 10.3% | 48% | 31% | 33.2% | 24.2% | 29.6% | 34.4% | 40.6% | 53.1% | 16.7% | 41.8% | 11%
2 | O=C(O)CCN1C(=O)/C(=C/C(Cl)=C/c2ccccc2)SC1=S | 6.86% (active) | -8.3% (active) | 22.8% | 57.8% | 28.7% | 94% | 22.6% | 2.92% (active) | 33.8% | 11.3% | 28.8% | 16.9% | -63.4% (active) | 7.78% (active) | 15.7% | -19% (active) | 4.75% (active) | 15.3%
3 | COc1ccccc1N1CCCCC1 | 112% | 101% | 110% | 86.2% | 109% | 100% | 101% | 114% | 101% | 106% | 99.1% | 96% | 112% | 99.9% | 96.3% | 102% | 110% | 107%
4 | C=C1C(=O)O[C@H]2[C@H]1CC/C(COC(=O)c1cc3ccccc3s1)=C\CC[C@@]1(C)O[C@@H]21 | -1.95% (active) | -25.3% (active) | -12% (active) | -57.3% (active) | -62% (active) | 85.3% | -66% (active) | -69% (active) | -17.7% (active) | 1.73% (active) | -50.2% (active) | -59% (active) | -71% (active) | -67.4% (active) | -41.9% (active) | -83.8% (active) | -76.6% (active) | -59.7% (active)
5 | O=C1Nc2ccccc2/C1=C/c1nc2ccccc2c(=O)[nH]1 | 31% | 85.9% | 93.4% | 125% | 94.5% | 96% | 69.5% | 90.9% | 93.4% | 97% | 71.5% | 95% | 104% | 102% | 60.2% | 76.7% | 102% | 96.4%
6 | Cn1c(=O)cc2c3c(c(NCCCO)ccc31)C(=O)c1ccccc1-2 | 13.4% | 54.6% | 33.2% | 65.6% | 47.7% | 51.6% | 41.8% | 54.4% | 60.2% | 57.1% | 51.8% | 73.6% | 44% | 32.6% | 27.6% | 16.5% | 49.1% | 42.7%
7 | O=C1c2ccc3c4c5ccc(c24)C(=O)N1CCCOCCCCOCCCNCc1ccc(cc1)CNCCCOCCCCOCCCN(C3=O)C5=O | -10.9% (active) | 3.9% (active) | -29.6% (active) | -63.3% (active) | -97.8% (active) | 12.9% | -78.4% (active) | -27.2% (active) | 85.6% | 90% | -48.7% (active) | 68.7% | -95.4% (active) | -37.8% (active) | -58.3% (active) | -62.9% (active) | -75% (active) | -30.4% (active)
8 | CC(C)(C)CC(C)(C)NC(=O)Nc1ncccc1OCc1ccccc1 | 89.4% | 84.9% | 99.4% | 91.6% | 84.3% | 104% | 93.9% | 98.5% | 106% | 86.2% | 72% | 98.2% | 99.7% | 98.6% | 80.6% | 75.2% | 92.9% | 94.5%
9 | CCOC(=O)n1ccn(C)c1=S | 94.2% | 103% | 105% | 102% | 110% | 85.3% | 110% | 106% | 132% | 107% | -28.3% (active) | 98.7% | 102% | 111% | 102% | 94.4% | 106% | 101%
10 | Cc1c[n+](Cc2ccc3ccccc3c2)cn1Cc1ccc2ccccc2c1 | -47.2% (active) | -42.4% (active) | 2.04% (active) | 27.1% | -7.39% (active) | 35.3% | -16.3% (active) | -2.44% (active) | 46.8% | 101% | -8.03% (active) | -2.98% (active) | -20.9% (active) | 36.8% | 18.5% | 23.2% | 14.8% | -44.7% (active)
11 | S=c1sc2c(Cl)nc(-c3cccnc3)nc2n1-c1ccccc1 | -27.2% (active) | -3.47% (active) | 18% | 125% | 70.6% | 87.9% | -60.2% (active) | 52.2% | 55.9% | 60.2% | -14.5% (active) | 27.9% | 41.2% | 0.199% (active) | 3.63% (active) | 1.57% (active) | 39.6% | 46.3%
12 | COC(=O)c1nc(-c2ccccc2)oc1S(=O)(=O)Cc1ccccc1 | -11.5% (active) | 84.5% | 90.1% | 102% | 101% | 97.6% | 85.6% | 41.1% | 110% | 97% | 59.9% | 80.1% | 100% | 32.9% | 78.5% | 68.9% | 111% | 96.4%
13 | CC1CN(S(=O)(=O)c2oc(-c3ccc(Cl)cc3)nc2C#N)CC(C)O1 (stereo not drawn) | -12.9% (active) | 24.2% | 54.6% | 100% | 92.4% | 99.9% | 80.5% | 34.4% | 98.7% | 101% | 27% | 89% | 86.4% | -66.1% (active) | 55.2% | -53.4% (active) | 105% | 100%
14 | COC(=O)CC[C@@H]1O[C@@H](c2cccc(C(F)(F)F)c2)[C@@H](O)[C@H]1O | 97.1% | 109% | 110% | 97.1% | 105% | 97.8% | 112% | 99.4% | 93.8% | 108% | 98.8% | 98.9% | 102% | 100% | 96.7% | 98.2% | 114% | 94.1%
15 | Nc1c(C(=O)Nc2ccccc2F)sc2nc3c(cc12)CCCC3 | 13.3% | 28% | 40.7% | 74.7% | 54% | 26.6% | 58.9% | 4.6% (active) | 48.9% | 24.7% | 41.9% | 56.8% | -7.54% (active) | 25.3% | 18% | 23.7% | 57.7% | 27.6%
16 | COc1ccc(/C=C/C(=O)c2cc3c(N)c(C(=O)Nc4cccc5ccccc45)sc3nc2C)cc1 | 44.1% | 33.4% | 81% | 103% | 88.7% | 87.7% | 70.4% | 22% | 47.6% | 58.8% | 66.4% | 87.5% | -18.8% (active) | 24.8% | 13.5% | 86.6% | 94.9% | 74.4%
